{
  "source": "PubChem BioAssay (Tox21)",
  "note": "Records with an inconclusive call do not appear. Active and inactive are the calls of the source. The call rests on the fitted dose curve. On the % scale 0 is the no-effect control and ±100 the full control effect.",
  "data": [
    {"experiment": "qHTS assay to identify small molecule agonists of H2AX - cell viability counter screen (AID 1224847); further: top concentration of the series differs between compounds; nearly all actives have a fitted effect of over 30% in size", "settings": "CHO-K1 viability, CellTiter-Glo luminescence, 3 h; series mostly up to 154 µM; activity change, negative = cytotoxicity: at the top concentration", "excerpt": "National Center for Advancing Translational Sciences [NCATS]\nNIH Chemical Genomics Center [NCGC]\nU.S. Environmental Protection Agency [EPA]\nNational Institutes of Environmental Health Sciences [NIEHS]\nNational Toxicology Program [NTP]\nU.S. Food and Drug Administration [FDA]\nHTRF phospho-H2AX (Ser139) assay (Cisbio Bioassays, US) enables the quantitative detection of the histone variant H2AX when phosphorylated on serine 139. When double-stranded DNA breaks, either by ionizing radiation or endogenous physiological processes, H2AX becomes phosphorylated at Ser139. This phospho-Ser139 serves as a sensitive biomarker for the detection of such breaks, localizing the site of DNA repair. So, HTRF phospho-H2AX Ser139 is a pertinent assay to study genome stability, the cell cycle, DNA repair, and it serves as a biomarker for cancer, and to understand aging. Wild type CHO-K1 cells were used to identify the inducers of Phospho-H2AX Ser 139 from the Tox21 compound collections. Also cytotoxicity of the Tox21 10K compound library against the CHO-K1 cell line was tested by measuring the cell viability using CellTiter-Glo assay (Promega, Madison, WI).\nTox21 Assay Protocol Summary:\nThe CHO-K1 cells suspended in culture medium containing 10% FBS were dispensed at 1000 cells/ 3 ul/well in 1536-well white wall/solid bottom plates (Greiner Bio-One North America, NC) using a Multidrop Combi (Thermo Fisher Scientific Inc., Waltham, MA). After the assay plates were incubated at 37C overnight, 23 nl of compounds at 15 concentrations (from 5-48 columns) or positive control (from 1 to 4 columns) were transferred to the assay plates using a Pintool station (Wako, San Diego, CA) into each well resulting in a final DMSO concentration of 0.76%. After 3hr incubation at 37C, 3 uL/well CellTiter-Glo luminescent cell viability reagent (Promega Corporation, Madison, WI) was added using a Flying Reagent Dispenser (FRD) (Aurora Discovery, CA). After incubation at room temperature for 30 min, the luminescence intensity was read using a ViewLux plate reader (PerkinElmer, Waltham, MA).", "values": [
      {"molecule": "CC1=CC(=O)CCC1", "activity change, negative = cytotoxicity": "9.11% (inactive)"},
      {"molecule": "CCC(C(=O)NC(N)=O)c1ccccc1", "note": "(stereo not given)", "activity change, negative = cytotoxicity": "-3.21% (inactive)"},
      {"molecule": "C#CC(C)(O)CC(C)C", "note": "(stereo not given)", "activity change, negative = cytotoxicity": "0.48% (inactive)"},
      {"molecule": "Cn1ccc2cc3c(cc21)CCN3C(=O)Nc1cccnc1", "activity change, negative = cytotoxicity": "1.26% [at 31.6 µM] (inactive)"},
      {"molecule": "CC(C)(O)C(=O)c1ccc(OCCO)cc1", "activity change, negative = cytotoxicity": "3.88% (inactive)"},
      {"molecule": "C#CC(O)C(CC)CCCC", "note": "(stereo not given)", "activity change, negative = cytotoxicity": "3.24% (inactive)"},
      {"molecule": "COc1cc(CCC(C)=O)ccc1O", "activity change, negative = cytotoxicity": "3.47% (inactive)"},
      {"molecule": "CCC(C)OC(=O)N1CCCCC1CCO", "note": "(stereo not given)", "activity change, negative = cytotoxicity": "3.88% (inactive)"},
      {"molecule": "CO[Si](OC)(OC)OC", "activity change, negative = cytotoxicity": "1.58% (inactive)"},
      {"molecule": "CCCCCCCCCCCCCCC", "activity change, negative = cytotoxicity": "1.36% (inactive)"},
      {"molecule": "COc1cc(C)cc(O)c1", "activity change, negative = cytotoxicity": "2.58% (inactive)"},
      {"molecule": "NC1CCN(c2cccc(Cl)n2)CC1", "activity change, negative = cytotoxicity": "-0.0685% [at 70.9 µM] (inactive)"},
      {"molecule": "O=C(O)C(O)[C@H](O)[C@@H](O)[C@H](O)[C@H](O)CO", "note": "(stereo not given in full)", "activity change, negative = cytotoxicity": "0.826% (inactive)"},
      {"molecule": "CC(=O)N[C@@H](CCC(N)=O)C(=O)O", "activity change, negative = cytotoxicity": "-0.802% [at 70.9 µM] (inactive)"},
      {"molecule": "N[C@@H](CS)C(=O)O", "activity change, negative = cytotoxicity": "-0.69% (inactive)"},
      {"molecule": "COc1ccc(COC=O)cc1", "activity change, negative = cytotoxicity": "0.174% (inactive)"},
      {"molecule": "CC(C)=CC(=O)O", "activity change, negative = cytotoxicity": "-0.981% (inactive)"},
      {"molecule": "CCCCCCCCCCCl", "activity change, negative = cytotoxicity": "-0.164% (inactive)"},
      {"molecule": "Cc1onc(-c2ccccc2)c1-c1ccc(S(N)(=O)=O)cc1", "activity change, negative = cytotoxicity": "0.233% [at 70.9 µM] (inactive)"},
      {"molecule": "CCCCCC[C@@H](CCC)C(=O)O", "activity change, negative = cytotoxicity": "-0.341% [at 70.9 µM] (inactive)"},
      {"molecule": "COc1cc(O)cc(O)c1", "activity change, negative = cytotoxicity": "7.2% [at 70.9 µM] (inactive)"},
      {"molecule": "O=C(O)c1ccccc1S", "activity change, negative = cytotoxicity": "2.06% [at 70.9 µM] (inactive)"},
      {"molecule": "CC/C=C\\CCCCO", "activity change, negative = cytotoxicity": "1.39% (inactive)"},
      {"molecule": "Nc1ccc2cc(S(=O)(=O)O)ccc2c1", "activity change, negative = cytotoxicity": "-0.286% (inactive)"},
      {"molecule": "OCCCCCCO", "activity change, negative = cytotoxicity": "-0.398% (inactive)"},
      {"molecule": "CN(C)C(=O)C(CCN1CCC(O)(c2ccc(Cl)cc2)CC1)(c1ccccc1)c1ccccc1", "activity change, negative = cytotoxicity": "-7.33% [at 70.9 µM] (inactive)"},
      {"molecule": "COCCOC(=O)CC#N", "activity change, negative = cytotoxicity": "1.21% (inactive)"},
      {"molecule": "Fc1ccccc1-c1ccccc1", "activity change, negative = cytotoxicity": "0.924% (inactive)"},
      {"molecule": "CC/C=C\\C#N", "activity change, negative = cytotoxicity": "-3.24% (inactive)"},
      {"molecule": "NS(=O)(=O)c1cc2c(cc1C(F)(F)F)NC(Cc1ccccc1)NS2(=O)=O", "note": "(stereo not given)", "activity change, negative = cytotoxicity": "0.0858% [at 70.9 µM] (inactive)"},
      {"molecule": "CCN(CC)S(=O)(=O)c1ccc(C(=O)O)cc1", "activity change, negative = cytotoxicity": "-0.172% [at 70.9 µM] (inactive)"},
      {"molecule": "CCCCCCCCCCCCI", "activity change, negative = cytotoxicity": "-0.0866% (inactive)"},
      {"molecule": "Oc1cc(O)c2c(c1)O[C@H](c1ccc(O)c(O)c1)[C@H](O)C2", "activity change, negative = cytotoxicity": "-3.28% [at 70.9 µM] (inactive)"},
      {"molecule": "CC(C)(C)C(=O)/C=C/c1ccc(Cl)cc1", "activity change, negative = cytotoxicity": "-9.73% (inactive)"},
      {"molecule": "c1ccc2cnncc2c1", "activity change, negative = cytotoxicity": "-1.72% (inactive)"},
      {"molecule": "CCC(C)(C)C1CCC(OC)CC1", "note": "(stereo not given)", "activity change, negative = cytotoxicity": "1.85% (inactive)"},
      {"molecule": "O=C(O)c1ccc[n+]([O-])c1", "activity change, negative = cytotoxicity": "3.63% [at 70.9 µM] (inactive)"},
      {"molecule": "CCCCCCCCCCCCCCCCCCOCC(O)CO", "note": "(stereo not given)", "activity change, negative = cytotoxicity": "-0.348% [at 70.9 µM] (inactive)"},
      {"molecule": "CCN1CCCC(OC(=O)C(c2ccccc2)c2ccccc2)C1", "note": "(stereo not given)", "activity change, negative = cytotoxicity": "-3.99% [at 70.9 µM] (inactive)"},
      {"molecule": "CN(C)CCOC(c1ccc(Cl)cc1)c1ccccn1", "note": "(stereo not given)", "activity change, negative = cytotoxicity": "-0.478% [at 70.9 µM] (inactive)"}
    ]}
  ]
}
